Bioassay records as filed in PubChem BioAssay.
Hits are enriched below; roughly 21% of the tested compounds scored in any of these assays.
Pf growth 96h: Primary qHTS for delayed death inhibitors of the malarial parasite plastid, 96 hour incubation; P. falciparum luciferase reporter growth, 96 h; AID 504834, 2011; 320,000 compounds, 6.9% hits; Potency, µM (doses to about 28.7 µM), without a hit: at the top dose activity change, negative = inhibition, actives largely listed as inhibitors; note: potency is the fitted concentration of half-maximal effect; % is set by controls: 0 for no effect and ±100 for the full control effect
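P. falciparum expressing integrated firefly luciferase grown in erythrocytes (2% hematocrit, 0.05% parasitemia final) with compounds for 96 hours at 37 C, 5% CO2. Growth inhibition read as loss of luminescence after adding luciferase detection reagent.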
Cycloheximide cs: Cycloheximide Counterscreen for Small Molecule Inhibitors of Shiga Toxin; cell reporter, cycloheximide protein synthesis inhibition counterscreen; max response, %; 300,000 compounds, 12% hits; AID 2314, 2010; in the data active = max response mostly above about 13%, no sharp cut-off; inactive = mostly below about 14%; note: read at 38.3 µM for the half of the compounds with a filed dose; 0% is about no effect
Shiga toxin inh: A qHTS for Small Molecule Inhibitors of Shiga Toxin | Vero cells, Shiga toxin protein synthesis inhibition reporter | inhibition, % at 38.7 µM | 290,000 compounds, 9.2% hits; in the data active = inhibition mostly above about 28%, no sharp cut-off; inactive = mostly below about 43%; note: 0% is about no effect
Pf growth 48h: Primary qHTS for delayed death inhibitors of the malarial parasite plastid, 48 hour incubation. P. falciparum luciferase growth in erythrocytes, 48 h. Potency, µM (highest dose often 28.7 µM), without a hit: top-dose activity change, negative = inhibition, hits mostly inhibitors. 310,000 compounds, 5.9% hits. AID 504832, 2011; note: potency is the fitted concentration of half-maximal effect; % is set by controls: 0 for no effect and ±100 for the full control effect
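Growth was read as firefly luciferase luminescence after a 48 h, 37 C, 5% CO2 exposure of compounds to reporter-bearing P. falciparum cultures (0.1% parasitemia, 2% hematocrit final) in Albumax-supplemented RPMI 1640.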
Starred values were filed as active, the others as inactive; ? = inconclusive; . = not tested or not shown; + = active, no number. Unless noted, calls come from the whole dose curve; as a rule, active = well fitted inhibition curve with a large enough effect; inconclusive = small, poorly fitted or top-dose-only effect, or another doubt; inactive = no such curve, though single readings can be large or run the other way.

SMILES	Pf growth 96h	Cycloheximide cs	Shiga toxin inh	Pf growth 48h
Cc1cccc(-c2nc(CS(=O)CC(=O)NCCc3ccccc3)c(C)o2)c1 (stereo not drawn)	5.22µM*	-3.9	3.2	12.2%
CC(C)c1ccc(/C=C/C(=O)Nc2nc3ccc([N+](=O)[O-])cc3s2)cc1	2.33µM*	-1.3	-16.1	?
Cn1cc(CN2CCN(CC(C)(C)C)C(CCO)C2)c2ccccc21 (stereo not drawn)	1.47µM*	-1.5	-1.7	-9.7%
COc1ccc(-c2oc3cccnc3c2/C=C/c2ccc(OC)c(OC)c2)cc1	11.7µM*	9.9*	17.3	?
COc1ccc(CCNC(=O)CCn2c(SCC(=O)N3CCCC3)nc3ccccc3c2=O)cc1OC	?	3.9	2.0	?
CCN1CC(CN(C)Cc2cn(-c3cccc(C)c3)nc2-c2cccc(F)c2)CC1=O (stereo not drawn)	?	8.6	24.1	?
O=C(/C=C/c1ccco1)Nc1cccc(NC(=O)/C=C/c2ccco2)n1	-10.9%	33.2*	102.5*	112.6%
CC(=O)c1ccc(S(=O)(=O)Nc2c(C)nn(C)c2C)cc1	5.4%	.	.	-12.1%
CCN(CC)CCCNC(=O)Cn1cnc2sc(C)c(S(=O)(=O)N3CCC(C)CC3)c2c1=O	?	-1.2	-5.1	15.0%
Cc1ccc(NC(=O)CNCc2cccs2)cc1Br	0.0%	25.8*	52.4*	7.2%
O=C1NC(=O)/C(=C\c2ccc(Oc3ccc([N+](=O)[O-])cn3)cc2)S1	-20.7%	34.4*	41.7*	5.6%
Cc1cccc(OCc2nc(-c3cccnc3)no2)c1	-3.5%	15.3*	+	42.1%
c1ccc2c(OCCCN3CCCCCC3)cccc2c1	-16.3%	-2.3	1.5	?
COc1ccc(NC(=O)/C=C/c2cccc(F)c2)cn1	147.4%	42.8*	72.0*	215.7%
CCc1ccc(C(=O)N2CCN(c3ccc(NC(=O)c4ccco4)cc3)CC2)cc1	25.1%	-0.8	-2.9	32.3%
CCCn1nc(C(=O)NNC(=O)c2cccc(S(=O)(=O)NC(C)C)c2)c2ccccc2c1=O	1.17µM*	7.9	1.3	3.29µM*
O=S(=O)(NCc1csc(-c2cccs2)n1)c1ccccc1	18.1%	6.7*	41.0	2.3%
Cc1cc(C)cc(N(CC(=O)Nc2ccc(-c3nc4ccc(C)cc4s3)cc2)S(C)(=O)=O)c1	4.15µM*	35.6*	77.4*	77.3%
CCN(CC)S(=O)(=O)c1cc(C(=O)NC2CCCCC2)ccc1C	-23.1%	42.1*	104.3*	34.2%
CCC(C(=O)Nc1ccc(C(=O)Nc2ccccc2C(=O)O)cc1)c1ccccc1 (stereo not drawn)	?	-1.9	11.4	26.0%
O=C(CCCN1C(=O)/C(=C/c2ccccc2Cl)SC1=S)N1CCOCC1	?	-1.4	-10.9	?
COCCNC(=O)CSc1ccc(-c2nc3ccccc3[nH]2)cn1	?	10.2	5.1	35.1%
O=C(c1cc2ccccc2cc1O)N1CCN(c2ccccn2)CC1	?	-2.2	-5.4	?
Clc1ccc(-c2noc(CN3CCN(c4ccccc4)CC3)n2)cc1	-3.1%	-2.2	1.9	3.0%
O=C(CC(=O)Nc1ccc(Br)cc1)Nc1ccc(Br)cc1	41.9%	-1.6	7.1	31.8%
SMILES	Pf growth 96h	Cycloheximide cs	Shiga toxin inh	Pf growth 48h
Cc1nc2ccccc2nc1SCC(=O)c1ccccc1	-20.6%	16.1	18.8	11.1%
Cc1c(C(=O)NC(C(C)C)C(C)C)cccc1[N+](=O)[O-]	13.7%	-1.1	-1.0	13.6%
COc1ccc(/C=N/N(C(C)=O)c2nc(-c3ccc(C)cc3)cs2)cc1	?	-1.4	22.1	?
CC(=O)COc1ccc2c(C)c(C)c(=O)oc2c1	?	52.1*	79.4*	0.0%
COc1ccccc1Nc1nc(N)nc(CN2CCN(Cc3ccc4c(c3)OCO4)CC2)n1	-0.4%	-1.8	-11.9	?
CCOc1cccc(/C=N/NC(=O)c2cc(C3CC3)[nH]n2)c1O	?	18.4*	2.0	2.4%
Nc1ncccc1OCc1ccc(Br)cc1	198.5%	71.5*	77.0*	148.8%
O=C(Nc1ccc(NC(=O)c2cccs2)cc1)c1cccnc1	20.4%	2.3	-2.4	6.9%
COc1cccc(CNC(=O)COc2ccc(C(=O)c3ccccc3)cc2)c1	30.1%	-6.1	-4.6	19.3%
Fc1ccc(Nc2ccc(-c3ccc(F)cc3)nn2)cc1	-0.4%	50.5*	62.9*	19.0%
O=C(Cc1c(O)c2ccccc2[nH]c1=O)NCc1cccc(F)c1	12.9%	-4.6	-18.0	20.1%
CSc1nc2ccc(NC(=O)c3ccc(=O)n(C)n3)cc2s1	31.8%	19.1*	42.4*	42.3%
